Measured values taken from PubChem BioAssay (NCI).
About 83,000 compounds went through this panel and 20% of them were active in at least one assay; those are over-represented in the sample as a whole.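 The test compound was applied at a single concentration to cells in 96-well plates for 48 hours, and percent growth was recorded.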 Unmarked numbers belong to inactive results. Active and inactive are the calls of the source. Rule for the calls: active = growth percent below 10; inactive = the rest.

What follows are compounds tested on NCI-H23 lung (assay: NCI-60 one-dose screen, 48 h (100 = growth as untreated, 0 = no growth, -100 = all killed)). Details: 10 µM.

Compound | growth
Cc1cc(=O)oc2cc(OCCCCOc3ccc(/C=C/C(=O)Nc4ccccc4[N+](=O)[O-])cc3)ccc12 | 98.8%
COc1ccc(-c2nc(S(=O)(=O)c3ccc(C)cc3)c(S(C)(=O)=O)o2)cc1 | -78.1% (active)
CN1CCN(Cc2ccc(C(=O)Nc3cccc(Nc4ccc5c(O)cccc5n4)c3)cc2C(F)(F)F)CC1 | -69.8% (active)
O=C1NC(=NC23CC4CC(CC(C4)C2)C3)N/C1=C\c1ccc2ncccc2n1 | -53.7% (active)
COc1csc(/C=N/NC(=O)c2[nH]c3ccc(Br)cc3c2-c2ccccc2)c1 | 7.1% (active)
O=C(Cn1nc(-c2ccccc2)ccc1=O)NNC(=S)NC1CCCCC1 | 105%
NS(=O)(=O)c1ccc(NC(=O)CSc2ccc(-c3ccccc3)nn2)c(Br)c1 | 59.1%
O=c1c2ccccc2nc(COc2ccccc2)n1/N=C/c1ccc(F)cc1 | 85.6%
O=C(Nc1ccc(Cl)c([N+](=O)[O-])c1)Nc1ccc(Cl)c([N+](=O)[O-])c1 | -14.3% (active)
O=C(Nc1ccc(OCc2ccccc2)cc1)Nc1ccc(Cl)c(C(F)(F)F)c1 | -5.44% (active)
COc1ccc2nc(Cl)c(-c3cc(-c4ccccc4)nc(N)n3)cc2c1 | 37.7%
CN1CCN(c2ccc(Nc3nc(NCCCNC(=O)c4ccccc4)c4sccc4n3)cc2)CC1 | 82.5%
O=C1Nc2ccc(F)cc2/C1=C/c1cccc(OCc2ccccc2)c1 | 24.8%
Cc1noc2c(Cc3ccc([N+](=O)[O-])cc3)nn(CC(=O)N/N=C/c3ccc(Cl)cc3)c(=O)c12 | 57.9%
O=c1[nH]c2ccc(Cl)cc2cc1CSc1ccc(Nc2nccc(-c3ccc(Cl)cc3)n2)cc1 | 62.1%
O=S(=O)(Nc1ncccn1)c1ccc(-n2c(-c3ccc(Br)cc3)nc(-c3ccccc3)c2-c2ccccc2)cc1 | 22.5%
Cc1ccc(C(=O)NNC(=O)CSc2nc3ccccc3c(=O)[nH]2)cc1 | 98.5%
CCCn1c(O)c(N=Nc2nc(-c3cc4ccccc4oc3=O)cs2)c2cc(Br)ccc21 | 94.8%
CN1CCN(c2ccc(Nc3nc(NCCNC(=O)c4ccc(C(F)(F)F)cc4)c4sccc4n3)cc2)CC1 | 49.3%
CN1CCN(c2ccc(C(=O)/C=C/c3cc(C(F)(F)F)ccc3Cl)cc2)CC1 | -95.3% (active)
CCOc1ccc(/C=N/NC(=O)Cn2nc(Cc3ccccc3)c3onc(C)c3c2=O)cc1 | 37.4%
O=C(NO)c1ccc(-c2nc3ccc4[nH]ncc4c3c3c2CCCC3)cc1 | -56.7% (active)
COc1ccc(-c2ccc(/C=N/NC(=O)c3[nH]c4ccc(Br)cc4c3-c3ccccc3)o2)cc1 | 50%
CCOC(=O)C1=C(N)N(c2ccc(C)cc2)C2=C(C(=O)CC(C)(C)C2)C1c1ccccc1OC (stereo not given) | 109%
N#C/C(=C\c1ccc(N(c2ccccc2)c2ccccc2)cc1)C(N)=O | 55.9%
NC1=NC(c2ccccc2Cl)N=C(Nc2nn[nH]n2)N1 (stereo not given) | 106%
O=C(N/N=C/c1ccc(-c2cccc([N+](=O)[O-])c2)o1)c1[nH]c2ccc(Br)cc2c1-c1ccccc1 | 17.6%

The compounds below were run on NCI-H226 lung in the same assay as above. Details: 10 µM.

Compound | growth
CNC(=O)c1cccc(N2CCc3c2ccc(NC(=O)Nc2ccc(N4CCN(C)CC4)c(C(F)(F)F)c2)c3F)c1 | 104%
CC(=O)Nc1ccc(-n2cnc3cc(-c4ccc(O)cc4)ccc32)cc1C | 57%
CN(C)c1nc(NCCNS(=O)(=O)c2ccc(C(=O)/C=C/c3ccccc3)cc2)nc(Nc2ccc(F)cc2)n1 | 27.8%
O=C1CCC(N2Cc3c(C#CCCCNC(=O)c4ccc(NC(=O)[C@@H]5NC6(CCCCC6)[C@@]6(C(=O)Nc7cc(Cl)ccc76)[C@H]5c5cccc(Cl)c5F)cc4)cccc3C2=O)C(=O)N1 (stereo not given in full) | 24.1%
COc1cc(C2CC(c3ccccc3)=Nc3c(N)nc(N)nc3N2)ccc1Oc1nc(Nc2ccc(F)cc2)nc(N(C)C)n1 (stereo not given) | 40.4%
CCOC(=O)C1=C(N)N(c2ccc(Cl)cc2)C2=C(C(=O)CC(C)(C)C2)C1c1ccc(N2CCOCC2)cc1 (stereo not given) | 93.6%
O=C(c1ccc(Cl)cc1)C1[C@H](c2ccccc2Br)[C@@H](c2ccccc2)NC12C(=O)Nc1ccc(Cl)cc12 (stereo not given in full) | 18.9%
Nc1nc(Nc2ccc(Cl)cc2)nn1Cc1cccc(Br)c1 | 41.5%
O=S(=O)(Nc1ncccn1)c1ccc(-n2c(-c3ccccc3)nc(-c3ccccc3)c2-c2ccccc2)cc1 | 87.8%
CN1CCc2c(sc3ncnc(N/N=C/c4cn(-c5ccccc5)nc4-c4ccc(Cl)cc4)c23)C1 | 33.1%
Nc1nnc(-c2c[nH]c3ncccc23)c(-c2c[nH]c3ccc(Br)cc23)n1 | 63.6%
Cc1cc(=O)oc2cc(OCCCCOc3ccc(/C=C/C(=O)Nc4ccccc4[N+](=O)[O-])cc3)ccc12 | 127%
COc1ccc(-c2nc(S(=O)(=O)c3ccc(C)cc3)c(S(C)(=O)=O)o2)cc1 | 72.1%
CN1CCN(Cc2ccc(C(=O)Nc3cccc(Nc4ccc5c(O)cccc5n4)c3)cc2C(F)(F)F)CC1 | 41.3%
O=C1NC(=NC23CC4CC(CC(C4)C2)C3)N/C1=C\c1ccc2ncccc2n1 | -15.6% (active)
COc1csc(/C=N/NC(=O)c2[nH]c3ccc(Br)cc3c2-c2ccccc2)c1 | 23.1%
O=C(Cn1nc(-c2ccccc2)ccc1=O)NNC(=S)NC1CCCCC1 | 105%
NS(=O)(=O)c1ccc(NC(=O)CSc2ccc(-c3ccccc3)nn2)c(Br)c1 | 20.5%
O=c1c2ccccc2nc(COc2ccccc2)n1/N=C/c1ccc(F)cc1 | 78.9%

Compound | growth
O=C(Nc1ccc(Cl)c([N+](=O)[O-])c1)Nc1ccc(Cl)c([N+](=O)[O-])c1 | -4.77% (active)
O=C(Nc1ccc(OCc2ccccc2)cc1)Nc1ccc(Cl)c(C(F)(F)F)c1 | -27.7% (active)
COc1ccc2nc(Cl)c(-c3cc(-c4ccccc4)nc(N)n3)cc2c1 | 27.1%
CN1CCN(c2ccc(Nc3nc(NCCCNC(=O)c4ccccc4)c4sccc4n3)cc2)CC1 | 84.6%
O=C1Nc2ccc(F)cc2/C1=C/c1cccc(OCc2ccccc2)c1 | 35.3%
Cc1noc2c(Cc3ccc([N+](=O)[O-])cc3)nn(CC(=O)N/N=C/c3ccc(Cl)cc3)c(=O)c12 | 8.93% (active)
O=c1[nH]c2ccc(Cl)cc2cc1CSc1ccc(Nc2nccc(-c3ccc(Cl)cc3)n2)cc1 | 66%
O=S(=O)(Nc1ncccn1)c1ccc(-n2c(-c3ccc(Br)cc3)nc(-c3ccccc3)c2-c2ccccc2)cc1 | 26%
Cc1ccc(C(=O)NNC(=O)CSc2nc3ccccc3c(=O)[nH]2)cc1 | 92.4%
CCCn1c(O)c(N=Nc2nc(-c3cc4ccccc4oc3=O)cs2)c2cc(Br)ccc21 | 93.9%
CN1CCN(c2ccc(Nc3nc(NCCNC(=O)c4ccc(C(F)(F)F)cc4)c4sccc4n3)cc2)CC1 | 72.3%
CN1CCN(c2ccc(C(=O)/C=C/c3cc(C(F)(F)F)ccc3Cl)cc2)CC1 | -93% (active)
CCOc1ccc(/C=N/NC(=O)Cn2nc(Cc3ccccc3)c3onc(C)c3c2=O)cc1 | -19.3% (active)
O=C(NO)c1ccc(-c2nc3ccc4[nH]ncc4c3c3c2CCCC3)cc1 | -28.8% (active)
COc1ccc(-c2ccc(/C=N/NC(=O)c3[nH]c4ccc(Br)cc4c3-c3ccccc3)o2)cc1 | 44.1%
CCOC(=O)C1=C(N)N(c2ccc(C)cc2)C2=C(C(=O)CC(C)(C)C2)C1c1ccccc1OC (stereo not given) | 99.7%
N#C/C(=C\c1ccc(N(c2ccccc2)c2ccccc2)cc1)C(N)=O | -82.6% (active)
NC1=NC(c2ccccc2Cl)N=C(Nc2nn[nH]n2)N1 (stereo not given) | 105%
O=C(N/N=C/c1ccc(-c2cccc([N+](=O)[O-])c2)o1)c1[nH]c2ccc(Br)cc2c1-c1ccccc1 | 16.2%
